Bioassay records as filed in PubChem.
CtBP-E1A inh – qHTS Assay for Inhibitors of the CtBP/E1A Interaction; AlphaScreen GST-E1A/His-CtBP binding, 1536-well; active compounds read low; activity change, % (no concentration beside the values); 0.49% of 340,000 active; AID 651724, 2012; in the data active = activity change below about -65%; inconclusive = mostly about -30% to -63%; also: % is scaled to controls: 0 for no effect and ±100 for the full control effect
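Homogeneous bead-based format: GST-tagged E1A captured on glutathione donor beads, His-tagged CtBP on nickel acceptor beads; compounds precede bead addition by 2 h at 37 °C.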
JMJD2A Tudor – qHTS Assay for Inhibitors of JMJD2A-Tudor Domain. Lysine-specific demethylase 4A (Homo sapiens), O75164. AlphaScreen JMJD2A-Tudor / H3K4me3 peptide binding. Potency, µM (top dose mostly 114 µM), for inactives: at the top dose activity change, negative = inhibition, hits mostly inhibitors. 4.4% of 390,000 active. AID 504339, 2011; also: potency is read from the fitted curve at half-maximal effect; % is scaled to controls: 0 for no effect and ±100 for the full control effect; nearly all actives have a fitted effect of over 50% in size
BAZ2B inh – qHTS Assay for Inhibitors of BAZ2B; AlphaScreen BAZ2B-H3K14Ac peptide displacement; Potency, µM (series often up to 114 µM), for the others: at the highest dose activity change, negative = inhibition, actives largely listed as inhibitors; 4.4% of 360,000 active; AID 504333, 2011; also: potency is read from the fitted curve at half-maximal effect; % is scaled to controls: 0 for no effect and ±100 for the full control effect; nearly all actives have a fitted effect of over 60% in size
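Compounds, titrated to a top concentration of 110 uM, were incubated 30 min at room temperature with preformed BAZ2B/acetyl-K14 H3 peptide complex (50 nM each). Proximity signal was measured by AlphaScreen after 20 min with beads.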
Six1-Eya2 inh – qHTS Assay for Inhibitors of the Six1/Eya2 Interaction. 0.56% of 360,000 active. activity change, % (no concentration beside the values). AlphaScreen GST-Six1/His-Eya2 binding, biochemical; active compounds read low; in the data active = activity change below about -65%; inconclusive = mostly about -30% to -63%; also: % is scaled to controls: 0 for no effect and ±100 for the full control effect
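AlphaScreen luminescence read after one hour at 37 °C in darkness. Pin-transferred compounds met GST-Six1 and His-Eya2 protein (5X stock 250 nM/500 nM) plus glutathione donor and Ni-chelate acceptor beads (5X, 50 ug/mL).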
HP1b binding inh – HTS for Inhibitors of HP1-beta Chromodomain Interactions with Methylated Histone Tails; Chromobox protein homolog 1 (Homo sapiens), P83916; AlphaScreen HP1-beta / biotin-H3K9me3 peptide binding; Potency, µM (highest dose often 114 µM), without a hit: at the top dose activity change, negative = inhibition, actives largely listed as inhibitors; 0.56% of 390,000 active; AID 540317, 2011; also: potency is read from the fitted curve at half-maximal effect; nearly all actives have a fitted effect of over 70% in size
Target sequence (P83916 whole entry, looked up): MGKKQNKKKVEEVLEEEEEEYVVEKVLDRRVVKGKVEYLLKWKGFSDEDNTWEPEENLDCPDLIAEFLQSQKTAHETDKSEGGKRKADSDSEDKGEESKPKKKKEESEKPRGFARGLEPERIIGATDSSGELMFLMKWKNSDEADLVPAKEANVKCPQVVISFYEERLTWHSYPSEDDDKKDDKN
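Compound inhibition of the preformed complex between 50 nM HP1-beta and 50 nM biotinylated H3K9me3 peptide was read by AlphaScreen. Buffer was PBS pH 7.4 with 0.01% Tween-20. Incubations ran 30 min at room temperature, with 10 ug/mL donor/acceptor beads.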
G9a block – qHTS Assay for Inhibitors of Histone Lysine Methyltransferase G9a; Histone-lysine N-methyltransferase EHMT2 (Homo sapiens), Q96KQ7; G9a H3K9 monomethylation, AlphaScreen, 2 h; Potency, µM (series often up to 102 µM), inactives show at the highest dose activity, negative = inhibition, actives largely listed as inhibitors; 8.8% of 350,000 active; AID 504332, 2011; also: potency is read from the fitted curve at half-maximal effect; % is scaled to controls: 0 for no effect and ±100 for the full control effect; nearly all actives have a fitted effect of over 75% in size
Target sequence (Q96KQ7 913-1193 limits assumed): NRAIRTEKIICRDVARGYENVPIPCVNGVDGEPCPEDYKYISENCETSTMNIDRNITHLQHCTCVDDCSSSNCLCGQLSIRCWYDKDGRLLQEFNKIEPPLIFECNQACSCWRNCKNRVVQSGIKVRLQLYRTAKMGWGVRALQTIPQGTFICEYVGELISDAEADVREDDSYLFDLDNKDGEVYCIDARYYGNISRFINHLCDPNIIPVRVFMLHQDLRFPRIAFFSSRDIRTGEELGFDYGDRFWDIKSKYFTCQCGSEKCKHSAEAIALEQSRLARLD
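AlphaScreen detection with an anti-monomethyl H3K9 antibody quantified product after a 2 h room-temperature reaction containing 500 nM biotinylated H3K9 peptide, 20 µM SAM and 20 nM enzyme, which had been preincubated 15 min with compound.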
The depositor's hits bear a star; [ ] = remark or other dose. Only some compounds are listed: those with a hit (about 10% of all), similar ones and a draw of the others. Unless noted, calls follow the shape of the dose curve; as a rule, active = well fitted inhibition curve with a large enough effect; inconclusive = small, poorly fitted or top-dose-only effect; inactive = no such curve, though single readings can be large or run the other way.

O=C(c1ccco1)N(CCC(c1ccccc1)c1ccco1)Cc1ccccc1 (centres undefined) was read as CtBP-E1A inh 0, JMJD2A Tudor 56µM*, BAZ2B inh 50µM*, Six1-Eya2 inh -26, HP1b binding inh -1% and G9a block inconclusive.
CC(=O)Nc1cccc(C(=O)Nc2ccc(S(=O)(=O)N3CCCCC3)cc2)c1 was read as CtBP-E1A inh -6, JMJD2A Tudor -8%, BAZ2B inh 1%, Six1-Eya2 inh -11, HP1b binding inh 24% and G9a block -5%.
For Cc1nc([N+](=O)[O-])c(Br)n1CC(=O)c1ccc(Cl)cc1 the results were CtBP-E1A inh 1, JMJD2A Tudor -24%, BAZ2B inh -2%, Six1-Eya2 inh 14, HP1b binding inh 25% and G9a block 50µM*.
Screening CC(NS(=O)(=O)c1ccccc1)C1COc2ccccc2O1 (centres undefined) returned CtBP-E1A inh 3, JMJD2A Tudor 8%, BAZ2B inh -3%, Six1-Eya2 inh -1, HP1b binding inh 39% and G9a block 6%[59 µM].
Screening O=C(CSc1nnc(-c2ccco2)n1Cc1ccccc1)OC1CCCCC1 returned CtBP-E1A inh inconclusive, JMJD2A Tudor -23%[57.1 µM], BAZ2B inh inconclusive, Six1-Eya2 inh -16, HP1b binding inh 2% and G9a block 50µM*.
Screening CCOc1ccc(Nc2ncnc(N)n2)cc1 returned CtBP-E1A inh 0, JMJD2A Tudor -9%, BAZ2B inh -12%, Six1-Eya2 inh 4, HP1b binding inh 16% and G9a block -3%[12.7 µM].
COc1ccc(OC(F)(F)F)cc1CC1(C)C(=O)Nc2ccc(-c3ccsc3)cc21 (centres undefined) was read as CtBP-E1A inh 2 and Six1-Eya2 inh -4.
For CCN1C(=O)/C(=C/C=C2/Sc3ccc4ccccc4c3N2CCO)SC1=S the results were CtBP-E1A inh -21, JMJD2A Tudor -17%, BAZ2B inh inconclusive, Six1-Eya2 inh -5, HP1b binding inh 5% and G9a block -9%[59 µM].
O=C(OCc1ccc(Br)cc1)c1cnc(Cl)c(Cl)c1 was read as CtBP-E1A inh 27, JMJD2A Tudor 71µM*, BAZ2B inh 404%, Six1-Eya2 inh 38, HP1b binding inh 464% and G9a block inactive.
Screening CC1N(C)c2cc(NC(=O)c3ccco3)ccc2C1(C)C (centres undefined) returned CtBP-E1A inh -13, JMJD2A Tudor inconclusive, BAZ2B inh 50µM*, Six1-Eya2 inh -29, HP1b binding inh -11% and G9a block inconclusive.
For Cn1nnnc1SCC(=O)Nc1ccc(Br)cc1Br the results were CtBP-E1A inh -1, JMJD2A Tudor -7%, Six1-Eya2 inh 0 and HP1b binding inh 16%.
`CCN(CCCNC(=O)COc1cc(=O)n(C)c2ccccc12)c1ccccc1` gave CtBP-E1A inh -14, JMJD2A Tudor inconclusive, BAZ2B inh 13%, Six1-Eya2 inh -14, HP1b binding inh -2% and G9a block -10%[0.0925 µM].
For CC(C)OC(=O)CC1C(=O)NCCN1C(=S)NC(=O)c1cccs1 (centres undefined) the results were CtBP-E1A inh -7, JMJD2A Tudor -24%, BAZ2B inh -21%, Six1-Eya2 inh 7, HP1b binding inh 24% and G9a block 45µM*.
`CC(=O)Nc1ccc(C(=O)N2CCCC(c3cc(C(=O)NCc4ccc(F)cc4)no3)C2)cc1` (centres undefined) gave CtBP-E1A inh 4 and Six1-Eya2 inh 3.
